{"source": "PubChem BioAssay AID602350", "about": "(Broad Institute, 2012)", "note": "Results with a measured potency or affinity are listed apart. Activity calls are given as the source filed them.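 Rule for the calls: active = absorbance falls by 30% or more versus neutral controls, with a potency fitted within twice the top valid dose; inconclusive = no clear call, values can overlap the other calls; inactive = change opposite to expected direction, plus the rest.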"}
{"target": "Protein disulfide-isomerase (Homo sapiens) (UniProt P07237)", "sequence (P07237 whole entry, looked up)": "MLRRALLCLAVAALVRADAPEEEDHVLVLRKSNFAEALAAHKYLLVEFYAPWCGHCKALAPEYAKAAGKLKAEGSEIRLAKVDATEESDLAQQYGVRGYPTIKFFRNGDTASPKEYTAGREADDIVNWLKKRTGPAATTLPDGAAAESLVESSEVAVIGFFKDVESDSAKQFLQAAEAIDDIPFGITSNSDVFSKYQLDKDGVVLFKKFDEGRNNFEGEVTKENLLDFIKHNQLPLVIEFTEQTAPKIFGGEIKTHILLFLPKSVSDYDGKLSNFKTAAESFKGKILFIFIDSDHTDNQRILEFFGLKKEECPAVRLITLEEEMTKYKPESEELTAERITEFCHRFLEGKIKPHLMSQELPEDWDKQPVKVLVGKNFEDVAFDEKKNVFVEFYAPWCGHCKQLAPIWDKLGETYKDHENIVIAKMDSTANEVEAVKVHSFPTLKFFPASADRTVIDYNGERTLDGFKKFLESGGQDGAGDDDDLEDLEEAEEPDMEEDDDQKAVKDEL", "test": "inhibition of PDI-driven insulin aggregation – biochemical, turbidity, absorbance, cherry-picked samples, dose response (AID 602350);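 note: 0% = neutral controls and -100% = rutin hydrate positive control wells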", "conditions": "recombinant PDI insulin aggregation, absorbance 650 nm, 90 min; series mostly up to 19.5 µM; activity change, negative = inhibition: at the top concentration"}
{"smiles": "NC(=O)CSc1nnc([C@@H](N)Cc2c[nH]c3ccccc23)o1", "activity change, negative = inhibition": "-3.03% (inactive)"}
{"smiles": "C[C@H]1CCCC(=O)CCCCCc2cc(O)cc(O)c2C(=O)O1", "activity change, negative = inhibition": "8.5% (inactive)"}
{"smiles": "CCOC(=O)C1(CCOc2ccccc2)CCN(Cc2cccc(O)c2)CC1", "activity change, negative = inhibition": "-12.9% (inactive)"}
{"smiles": "CC(Cc1ccc(O)cc1)NCC(O)c1ccc(O)c(O)c1", "note": "(stereo unspecified)", "activity change, negative = inhibition": "-11.8% (inactive)"}
{"smiles": "CN1CCN(CCOC2c3ccccc3CSc3ccc(Cl)cc32)CC1", "note": "(stereo unspecified)", "activity change, negative = inhibition": "-3.03% (inactive)"}
{"smiles": "CCOC(C(=O)OCCCN(CC)CC)(c1ccccc1)c1ccccc1", "activity change, negative = inhibition": "8.02% (inactive)"}
